Compound activity deposited in PubChem BioAssay by several laboratories.
M1 antag – M1 muscarinic receptor (rat) antagonism. P08482. CHO-M1 cells, Fluo-4 calcium, ACh EC80 antagonist mode; hits give low values. B-score at 10 µM. actives 3.4% (n = 64,000). AID 628;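 active means calcium fluorescence response, raw or row-and-column corrected B-score, differing from the plate sample mean either way at a set confidence level, mostly lower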
M1 agonist – activates the M1 muscarinic receptor; actives 3% (n = 64,000); B-score at 10 µM; CHO-M1 cells, Fluo-4 calcium fluorescence, agonist mode; hits give high values;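 active means fluorescence rise, raw or as B-score row- and column-corrected plate score, outside the 99.7% band of its plate's samples, either direction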
PLAP act – human PLAP activation | P05187 | purified PLAP enzyme, luminescent substrate read-out; hits give high values | activation fold at 20 µM | actives 1.2% (n = 96,000) | AID 696; in the data active means activation fold above about 2
Target sequence (P05187 whole entry, looked up): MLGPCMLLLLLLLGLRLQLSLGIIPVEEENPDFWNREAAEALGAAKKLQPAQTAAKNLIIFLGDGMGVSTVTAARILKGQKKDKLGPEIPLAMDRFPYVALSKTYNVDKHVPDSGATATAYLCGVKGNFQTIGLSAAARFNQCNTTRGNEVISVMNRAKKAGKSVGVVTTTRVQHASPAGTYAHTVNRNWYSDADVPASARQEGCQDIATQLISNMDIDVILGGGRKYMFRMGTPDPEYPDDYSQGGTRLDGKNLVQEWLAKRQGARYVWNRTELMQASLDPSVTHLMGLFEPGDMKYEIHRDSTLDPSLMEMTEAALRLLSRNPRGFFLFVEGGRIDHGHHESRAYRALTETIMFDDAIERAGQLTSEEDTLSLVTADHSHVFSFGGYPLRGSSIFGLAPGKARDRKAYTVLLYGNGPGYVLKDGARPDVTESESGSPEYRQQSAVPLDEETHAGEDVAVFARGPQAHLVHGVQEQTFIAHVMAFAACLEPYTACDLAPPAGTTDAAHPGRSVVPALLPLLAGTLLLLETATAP
Cav32 inh – blocks human Cav3.2 T-type calcium channel. Cav3.2-expressing cells, Fluo-4 calcium fluorescence FDSS; hits give low values. B-score at 10 µM. actives 4% (n = 100,000). AID 449739;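 active means single-dose well whose peak fluorescence ratio is a statistical outlier from its plate by either plate-standardised score or position-corrected B-score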
Her2 expr inh – lowers expression of human Her2 kinase; AID 645; SKBR-3 HER2 protein level, AlphaScreen, 18-24 h; hits give low values; HER2 level % of control, % at 10 µM; actives 0.69% (n = 65,000); P04626;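 active means HER2 level under 5% of the carrier-only control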;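 further: lower value means stronger loss of Her2 protein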
Numbers stand for hits; - = inactive; . = no result given. Compounds with a hit are over-represented: about 7.9% of the library has one in this group of screens.

SMILES	M1 antag	M1 agonist	PLAP act	Cav32 inh	Her2 expr inh
Cc1ccc(CSc2sc(C(=O)c3ccccc3)c(N)c2C#N)cc1	.	.	-	.	.
Cc1csc2nc(CCNS(=O)(=O)c3cccs3)cn12	-	-	2.9	-	-
CCC(=O)N1CCN(c2ccccc2NC(=O)Cc2ccccc2)CC1	-	-	-	-5	-
CCOC(=O)Cc1csc(NC(=O)COc2ccc3ccccc3c2)n1	.	.	-	-10	.
COc1ccc(Nc2oc(-c3cccs3)nc2C#N)cc1	-	-	-	-4.36	-
CC(C)CC(C(=O)NCC1CCCO1)N(C(=O)Cn1nnc(-c2ccc(F)cc2)n1)c1cccc(C(F)(F)F)c1 (centres undefined)	.	.	-	-	.
O=C(Nc1ccc2c(c1)OCO2)C(c1ccc(Cl)cc1)N1CCC2(CC1)OCCO2 (centres undefined)	-	-	-	-6.7	-
Cc1cc2cc(C=O)c(Cl)nc2cc1C	.	.	-	-5.9	.
CCN(CCNC(=O)CS(=O)(=O)Cc1nc(-c2cccc(OC)c2)oc1C)c1ccccc1	-	-	-	-9	-
O=C(CN(Cc1ccco1)C(=O)c1ccccc1)Nc1ccc(Cl)c(Cl)c1	.	.	-	-8.68	.
CCN(CC)c1nc(OCCNC(=O)Nc2ccccc2)nc(N(CC)CC)n1	.	.	2.1	-10	.
O=C(CCSc1ccc(Cl)cc1)N1CCN(c2ncccn2)CC1	-	-	-	-4.7	-
O=C(CSC1CC(=O)N(CC(c2ccccc2)c2ccccc2)C1=O)Nc1ccc(Cl)cc1 (centres undefined)	.	.	-	-7.44	.
CCn1c(CCNC(=O)c2cccs2)nnc1SCC(=O)Nc1nc(-c2ccccc2)cs1	.	.	.	-7.5	.
Brc1nnc2n1-c1ccccc1Sc1ccccc1-2	.	.	.	-	.
COc1ccc(C2CC(c3ccc(Cl)cc3)Nc3nc(NC(=O)c4ccco4)nn32)cc1 (centres undefined)	-	-	.	-3.9	-
CC1(C)Cc2c(C#N)c(N)sc(=S)c2CS1	-	-	-	-	-
CCOC(=O)[C@@H]1[C@H]2COc3ccccc3[C@@H]2N2C(=O)N(c3ccc(C(F)(F)F)cc3)C(=O)[C@]12C	.	.	.	-	.
CCc1cc(OCCCSc2nc(C)cc(=O)[nH]2)ccc1Cl	.	.	-	-	.
COc1ccc(/C=N/NC(=O)C2CCN(c3ncc(C(F)(F)F)cc3Cl)CC2)cc1	.	.	-	-	.
CC1CC(Nc2ccccc2)c2ccccc2N1C(=O)c1cccnc1 (centres undefined)	.	.	.	-	.
O=C(C1CCCN(Cc2ccccc2)C1)N1CCCCC1 (centres undefined)	.	.	-	-	.
COc1ccc(-c2nnc(SCC(=O)Nc3ncc(C)s3)n2-c2ccccc2)cc1OC	-	-	-	-	-
COc1ccc(OC)c2[nH]c(=O)c(CCNC(C)=O)cc12	-	-	-	-	-
Cc1ccc(C(=O)OCC(=O)Nc2sc3c(c2C#N)CCCC3)cc1NC(=O)c1ccco1	.	.	-	-	.
SMILES	M1 antag	M1 agonist	PLAP act	Cav32 inh	Her2 expr inh
COc1ccc(NC(=O)Nc2cc(C)ccc2OC(F)F)c(OC)c1	2.02	-	-	-	-
COc1cc(-c2nc3cnccn3c2Nc2ccc(C)cc2)ccc1O	.	.	-	-	.
S=C1N(c2ccccc2)C(c2ccc(Cl)cc2)N2CCCN12 (centres undefined)	.	.	-	-4.85	.
O=C(Nc1ccccc1)N1CCCC(c2nc(-c3ccc(F)cc3)no2)C1 (centres undefined)	.	.	-	-5.41	.
COc1ccc(NS(=O)(=O)c2ccc(NC(=O)c3cnn4c(C(F)F)cc(-c5ccc(C)cc5)nc34)cc2)cc1	.	.	-	-	.
CC(C(=O)N1c2ccccc2CCc2ccccc21)n1nnc(-c2ccc(N(C)C)cc2)n1 (centres undefined)	.	.	.	-5.5	.
O=C(NCCc1ccccc1)C1CCN(S(=O)(=O)c2ccc(-c3nn[nH]n3)cc2)CC1	-	-	-	-	-
O=C(CSc1nnc(CNc2ccc(Cl)cc2)n1Cc1ccccc1)NCc1ccco1	-	-	-	-	-
CCN(CC)S(=O)(=O)c1ccc(-c2nnc(SCc3nnc(-c4ccccc4)o3)o2)cc1	-	-	-	-	-
COc1ccccc1NC(=O)Cc1noc(CSc2cc(C)c3ccccc3n2)n1	-	-	-	-6.95	-
CCOC(=O)Cc1csc(NC(=O)COc2ccc(N(C)S(=O)(=O)c3ccc(C)cc3)cc2)n1	.	.	-	-6.5	.
CCOC(=O)N1CCN(c2nc(SC)nc3sc4c(c23)CC(C)(C)OC4)CC1	-	-	-	-4.65	-
O=C1CC(c2ccccc2)=Nc2ccccc2N1	.	.	-	-	.
CCOC(=O)c1[nH]nc(-c2cc(CC)c(O)cc2O)c1-c1cscn1	.	.	2.1	-	.
O=C(N/N=C/c1ccc2cccc(OCc3ccccc3)c2n1)c1ccc(Br)cc1	.	.	-	-4	.
c1csc(-c2csc3ncnc(NCCCN4CCOCC4)c23)c1	-	2	-	-	-
CCC(c1nnnn1Cc1ccco1)N1CCC(C(N)=O)CC1 (centres undefined)	-	-	-	-	-
CCn1c(Oc2ccc(Oc3ncc(Cl)cc3Cl)cc2)nc2c1c(=O)n(C)c(=O)n2C	-	-	.	.	-
Cc1csc(NC(=O)CSc2nnc(-c3ccco3)n2C)n1	-	-	-	.	-
CC(C)(C)NC(=O)C(c1ccco1)N(C(=O)Cn1nnc(-c2ccc(F)cc2)n1)c1ccccc1F (centres undefined)	-	-	-	-5	-
Cc1nc2ccccc2c2oc(C(=O)N3CCc4ccccc4C3)cc12	-	6	-	-	-
Cc1ccc(-c2c(C)n([O-])c3c([n+]2=O)CCCC3)o1	.	.	-	-	.
Cc1cc(N2CCN(C(c3ccccc3)c3ccc(Cl)cc3)CC2)n2ncnc2n1 (centres undefined)	-	-	.	.	-
